CtBP-E1A blk = inhibitors of CtBP/E1A interaction | AlphaScreen GST-E1A/His-CtBP binding, 1536-well; hits give low values | activity change, % (concentration not given with the values) | actives 0.49% (n = 340,000); in the data active = activity change below about -65%; inconclusive = mostly about -30% to -63%
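GST-E1A and His-tagged CtBP (125 nM each as 5X stock) were preincubated with pin-transferred compound for 2 h at 37 °C in the dark, then glutathione donor and nickel acceptor beads were added for 1 h before AlphaScreen reading.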
Six1-Eya2 inh = blocks human Six1 binding to Eya2; activity change, % (test concentration not listed); Q15475+O00167; AID 651725; AlphaScreen GST-Six1/His-Eya2 binding, biochemical; hits give low values; actives 0.56% (n = 360,000); in the data active = activity change below about -65%; inconclusive = mostly about -30% to -63%
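GST-Six1 + His-Eya2 (5X stock: 250/500 nM); Tris pH 8.0, 300 mM NaCl, 0.05% BSA, 0.02% Tween 20; GSH donor/Ni acceptor beads; 1 h 37 °C dark; AlphaScreen readout.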
TDP1 block = blocks human tyrosyl-DNA phosphodiesterase 1; recombinant TDP1, AlphaScreen DNA substrate cleavage; Potency, µM (highest dose often 130 µM), most hits filed as inhibitors; actives 0.28% (n = 350,000); AID 485290; note: nearly all actives have a fitted effect of over 40% in size
Target sequence (Q9NUW8 whole entry, looked up): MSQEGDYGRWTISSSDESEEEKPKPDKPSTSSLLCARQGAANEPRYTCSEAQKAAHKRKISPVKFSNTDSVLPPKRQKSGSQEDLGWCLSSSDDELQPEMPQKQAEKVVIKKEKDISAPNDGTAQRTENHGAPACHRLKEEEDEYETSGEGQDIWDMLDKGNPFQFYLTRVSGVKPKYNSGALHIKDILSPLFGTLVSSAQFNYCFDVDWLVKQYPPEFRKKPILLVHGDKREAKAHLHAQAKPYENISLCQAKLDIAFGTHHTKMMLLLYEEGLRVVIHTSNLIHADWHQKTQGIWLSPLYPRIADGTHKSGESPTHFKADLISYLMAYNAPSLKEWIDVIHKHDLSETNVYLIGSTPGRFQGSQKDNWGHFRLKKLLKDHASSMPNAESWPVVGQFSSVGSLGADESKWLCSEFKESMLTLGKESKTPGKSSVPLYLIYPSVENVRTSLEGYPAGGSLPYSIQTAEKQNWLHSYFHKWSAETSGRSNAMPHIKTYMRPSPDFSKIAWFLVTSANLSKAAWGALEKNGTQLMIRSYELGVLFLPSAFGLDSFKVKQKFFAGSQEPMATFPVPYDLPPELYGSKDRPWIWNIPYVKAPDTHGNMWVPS
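E. coli-derived human Tdp1, 1 nM final. Cpd preinc 15 min RT; substrate 15 nM final, 5 min RT; AS bead mix 10 ug/ml final, 10 min RT. Signal loss = tyrosine-FITC cleavage. No-enzyme wells = max signal.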
JMJD2A Tudor = inhibitors of human JMJD2A Tudor domain; O75164; AlphaScreen JMJD2A-Tudor / H3K4me3 peptide binding; Potency, µM (titrated, usually from 114 µM), usual class: inhibitors; actives 4.4% (n = 390,000); AID 504339; note: nearly all actives have a fitted effect of over 50% in size
HP1b binding inh = inhibitors of HP1-beta chromodomain binding to methylated histone tails; AlphaScreen HP1-beta / biotin-H3K9me3 peptide binding; Potency, µM (top dose mostly 114 µM), hits mostly inhibitors; AID 540317; actives 0.56% (n = 390,000); P83916; note: nearly all actives have a fitted effect of over 70% in size
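HP1-beta protein (50 nM final) preincubated 30 min at room temperature with biotinylated H3(1-18)K9me3 peptide (50 nM) in PBS pH 7.4, 0.01% Tween-20, then compound added for 30 min. AlphaScreen streptavidin donor/nickel chelate acceptor beads (10 ug/mL final), 30 min dark, luminescence read.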
BAZ2B block = blocks human BAZ2B. actives 4.4% (n = 360,000). Q9UIF8. AID 504333. AlphaScreen BAZ2B-H3K14Ac peptide displacement. Potency, µM (titrated, usually from 114 µM), most hits filed as inhibitors; note: nearly all actives have a fitted effect of over 60% in size
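AlphaScreen luminescence quantifies BAZ2B engagement of H3K14Ac peptide; the protein and biotinylated peptide are both at 50 nM final, buffer PBS pH 7.4 with 0.01% Tween-20, all steps at room temperature.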
A number is an active result; n = inactive; u = inconclusive; x = no result shown; [ ] = another dose, or the depositor's remark. Shown are actives, neighbours in structure and some others; about 5.3% of the full set was active somewhere. Unless noted, calls come from the whole dose curve; as a rule, active = well fitted inhibition curve with a large enough effect; inconclusive = small, poorly fitted or top-dose-only effect; inactive = no such curve, though single readings can be large or run the other way.

SMILES	CtBP-E1A blk	Six1-Eya2 inh	TDP1 block	JMJD2A Tudor	HP1b binding inh	BAZ2B block
Oc1c(-c2cc(-c3ccco3)[nH]n2)ccc2ccccc12	n	n	n	u	n	u
COc1ccc(N2CCN(S(=O)(=O)CCNC(=O)COc3ccccc3F)CC2)cc1	x	x	n	n	n	n
O=[N+]([O-])c1cc(S(=O)(=O)C(F)(F)F)ccc1N1CCN(c2ccccc2)CC1	n	u	n	u	u	8.91µM
CC(=O)Nc1nc2ccc(C(=O)NCCOC(=O)C3CCCCC3)cc2s1	n	n	n	n	n	n
COc1ccc(S(=O)(=O)N2CCN(Cc3cc(OC)c(OC)c(OC)c3)CC2)cc1	n	n	n	3.2µM	u	u
Cc1ccc(NC(=O)N2CCC(=O)N2)cc1	n	n	n	32µM	n	n
Cc1c(C(=O)N/N=C/c2ccccn2)nnn1-c1nonc1N	n	u	n	89.1µM	n	44.7µM
Cc1ccc(Cn2c(C(=O)O)c(CNCc3cccs3)c3ccc(C)cc32)cc1	x	x	n	n	n	n
COc1ccc(C(=O)c2ccccc2)c(O)c1O	x	x	n	x	x	x
O=C(Nc1ccccc1O)c1ccc(NC(=O)C2CC2)cc1	n	n	n	n	n	n
COc1ccc(NC(=O)NNS(=O)(=O)c2ccc(Br)cc2)cc1	n	n	n	n	n	n
COc1cc(C[C@@H](C)[C@@H](C)Cc2ccc(O)c(OC)c2)ccc1O	n	n	n	u	n	x
CCOC(=O)N1CCN(Cc2ccccn2)CC1	n	n	n	0.794µM	n	u
O=C(O)CCc1ccc(-c2ccc(Br)cc2)n1Cc1ccco1	n	n	n	79µM	n	50µM
COc1ccc(CN2CCC(N3CC(C)OC(C)C3)CC2)c(OC)c1 (stereo unspecified)	n	n	x	0.79µM	40µM	32µM
C/C(=N\NC(=O)c1ccncc1)c1cc2ccccc2oc1=O	n	-80	n	n	n	u
COc1cc(C(=O)N2CCNCC2)cc(OC)c1OC	n	n	x	n	n	n
COc1ccc(C)cc1NS(=O)(=O)c1ccc2c3c(cccc13)C(=O)N2	x	x	n[12.3 µM]	56.2µM	n	n
Cc1ccc(S(=O)(=O)N2CCOCC2)cc1NC(=O)CNCC1CCCCC1	n	n	n	4µM	n	x
C(=N\Nc1nc(Nc2ccccc2)nc(N2CCOCC2)n1)/c1c[nH]c2ccccc12	n	n	n	50µM	n	32µM
CCN(c1ccccc1)S(=O)(=O)c1ccc(N2CCN(c3ccc(OC)cc3)CC2)nc1	x	n	n	n	n	x
C#CCOCCOCCOCCNc1nc(N2CCN(C(=O)[C@H](CCCN=C(N)N)n3cc(C(N)[C@H](C)CC)nn3)CC2)nc(N2CCN(C(=O)[C@H](CCCN=C(N)N)n3cc(C(N)[C@@H](C)CC)nn3)CC2)n1 (stereo partly specified)	n	n	n	79µM	n	x
CN1CCN(S(=O)(=O)c2ccc(N(C)Cc3ccc(C(F)(F)F)cc3)c([N+](=O)[O-])c2)CC1	n	u	n	25.1µM	u	39.8µM
CCN(CC)S(=O)(=O)c1ccc(NC(=O)c2nn(C)c3c2CSc2ccccc2-3)cc1	x	x	n	n	n	n
O=C(COCc1cc(-c2ccco2)on1)Nc1cccc(O)c1	x	x	n	n	n	n
SMILES	CtBP-E1A blk	Six1-Eya2 inh	TDP1 block	JMJD2A Tudor	HP1b binding inh	BAZ2B block
CN1CCc2c1nc1ccccc1c2N (tested in a mixture with another compound)	n	n	n	n	n	n
COc1ccc(/C=N/n2c(-c3ccc(C)cc3)n[nH]c2=S)cc1OC	x	n	n	7.94µM	n	n
NC(=O)C1CCN(c2oc(-c3ccccc3)nc2S(=O)(=O)c2ccc(Br)cc2)CC1	n	n	n	31.6µM	n	u
Nc1c(/C=C2/C=CC(=O)C(O)=C2)c(=O)nc2sc(CC(=O)N3CCOCC3)nn12	n	u	x	20µM	u	x
CSc1ccc(CN2CCN(C(=O)CC(C)C)CC2)cc1	n	n	x	20µM	u	79.4µM
CC(C)C[C@@H](CN)NC(=O)c1nc[nH]c1C(=O)N[C@@H](Cc1ccccc1)C(=O)CNC[C@H](C)NC(=O)c1nc[nH]c1C(=O)N[C@@H](CC(C)C)C(=O)O	n	n	x	56µM	n	x
CCOC(=O)C1CCCN(Cc2ccc(OCC)cc2)C1 (stereo unspecified)	n	n	n	20µM	u	u
O=C(CSc1nc2c([nH]c3ccccc32)c(=O)n1-c1ccc(Cl)cc1)NC1CCCCC1	x	x	n	n	n	n
CCC(C)Nc1ccc(NC(C)CC)cc1 (stereo unspecified)	u	n	n	40µM	u	35µM
C=CCn1c(COc2cccc3cccnc23)nnc1SCC(=O)O	n	n	n	n	n	n
C/C(=C\C(=O)OCCCCCCCCC(=O)O)C[C@@H]1OCC(C[C@H]2O[C@H]2[C@@H](C)[C@H](C)O)[C@@H](O)[C@H]1O (stereo partly specified)	x	x	n	x	x	x
CCOC(=O)N1CCN(S(=O)(=O)c2ccc(C(=O)Nc3ccc4c(c3)C(=O)NC4=O)cc2)CC1	n	n	n	n	n	n
COC(=O)c1ccccc1S(=O)(=O)Nc1cc(=O)c2ccccc2[nH]1	x	x	n	n	x	x
O=P(c1ccccc1)(c1ccccc1)c1nc(-c2ccc(Cl)cc2)oc1N1CCOCC1	n	n	n	u	n	44.7µM
CCCCNCC	x	x	n	x	x	x
CC(C)(C)OC(=O)CC(=O)NNC(=O)c1cc2ccccc2[nH]1	x	x	n	n	x	x
Cc1ccc2c(=O)cc(C(=O)Nc3c(C(=O)Nc4cccc(Cl)c4)oc4ccccc34)oc2c1	x	x	n	n	n	n
COc1ccc(O[C@H]2C=C[C@@H](c3ccccc3)O[C@H]2COC(=O)CC/C(C)=N\O[C@@H](C)CN2CCCCc3nc(C)c(C)cc32)cc1	x	x	n[21 µM]	x	x	x
CCOC(=O)N1CCN(C(=O)c2ccc3ccccc3c2)CC1	n	n	n	n	n	n
CCc1ccccc1N1C(=O)N(Cc2ccc(C#N)cc2)c2ccccc2S1(=O)=O	x	x	n	n	n	n
CCc1ccc(C(=O)c2cnc3ccc(OC)cc3c2N2CCN(CC)CC2)cc1	n	n	n	n	n	50µM
COc1ccc(C)cc1NC(=O)N(C(C)C)C1CCN(C(C)=O)CC1	x	x	n	n	n	n
C=CCc1ccccc1OCC(=O)O	x	n	x	n	n	n
O=S(=O)(c1ccccc1)N1CCN(Cc2cccc(Cl)c2)CC1	n	n	n	8.9µM	n	32µM
CCOc1cc(C(=O)N2CCn3c4c(c5cc(C)ccc53)CCCC42)cc(OCC)c1OCC (stereo unspecified)	x	x	n	n	n	n
C/C(=N\NC(=O)c1ccc(Cl)c(Cl)c1)c1ccccn1	u	u	x	u	n	7.94µM
CC(Sc1nc(N)c2c3c(sc2n1)CSC(C)(C)C3)C(=O)Nc1ccccc1 (stereo unspecified)	n	n	n	11µM	u	n
CCOC(=O)/C=C(\C)Sc1cc(O)c2ccccc2c1O	x	u	n	7.9µM	7.9µM	28µM
COc1ccccc1C(=O)N1CCC(N2CCN(c3ccccc3OC)CC2)CC1	n	n	n	18µM	u	50µM

Screening results: PubChem, National Center for Advancing Translational Sciences (NCATS)
